Test results from PubChem BioAssay (NCI).
About 83,000 compounds went through this panel and 20% of them were active in at least one assay; those are over-represented in the sample as a whole.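 Testing used 96-well plates and a 48-hour single-concentration exposure. Example: -40 means 40% of the starting cells died.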 Unmarked numbers belong to inactive results. Active and inactive are the calls of the source. How the source made its calls: active means growth percent below 10; inactive means the rest.

Tests used:
Test in all cases: NCI-60 one-dose screen, 48 h (100 = growth as untreated, 0 = no growth, -100 = all killed)
Settings in all cases: 10 µM unless noted
[1] = test system: NCI-H23 lung
[2] = test system: NCI-H226 lung
[3] = test system: NCI-H322M lung
[4] = test system: HOP-62 NSCLC
[5] = test system: NCI-H460 lung
[6] = test system: HOP-92 NSCLC
[7] = test system: NCI-H522 lung
[8] = test system: A549/ATCC NSCLC
[9] = test system: 786-0 renal
[10] = test system: COLO 205 colon

| SMILES | growth [1] | growth [2] | growth [3] | growth [4] | growth [5] | growth [6] | growth [7] | growth [8] | growth [9] | growth [10] |
| --- | --- | --- | --- | --- | --- | --- | --- | --- | --- | --- |
| CC1(C)CC(=O)c2c(ccc(C(=O)C[C@H](N)CO)c2N)O1 | 54.4% | 58.3% | 15% | 22% | 6.79% (active) | 53.7% | 46.2% | 34.7% | 77.5% | 47% |
| CN(C)S(=O)(=O)n1cnc([C@@H]2[C@@H]3C(=O)OC[C@@H]3C[C@]23N=CN(Cc2ccccc2)C3=O)c1 | 128% | 110% | 110% | 95.9% | 113% | 110% | 102% | 123% | 102% | 118% |
| COc1ccc(N(C)c2nc(Cl)nc3cnn(C)c23)cc1 | 34.4% | 1% (active) | 34.1% | 21.9% | 7.51% (active) | 28.6% | -27.6% (active) | 10.8% | 8.74% (active) | -68.3% (active) |
| COc1ccc(NC(=O)c2cccc(-c3cc(=O)c4c(O)c(OC)c(OC)cc4o3)c2)cc1 | 91.3% | 91.9% | 99.5% | 72.2% | 92.7% | 23.6% | 79.4% | 81.3% | 43% | 97.6% |
| O=C(Nc1ccccc1)c1sc(-c2cccc(C(F)(F)F)c2)cc1O | 54.1% | 80.1% | 77.1% | 79.5% | 49.4% | -7.04% (active) | 39.6% | 64.2% | 89.6% | 107% |
| CN1CCN(C2=C(Cl)C(=O)c3ccccc3C2=O)CC1 | 55.5% | 94.2% | 97.4% | 94.9% | 92.3% | 102% | 25.1% | 81.4% | 84.7% | 81.4% |
| COc1ccc(C2CC(c3ccc4ccccc4c3)=NN2c2nc(O)c(C3=c4cc(Cl)ccc4=NC3=O)s2)cc1 (stereo not given) | -40.9% (active) | -73.2% (active) | -29.7% (active) | -53.8% (active) | -20% (active) | -57.2% (active) | -82% (active) | -56% (active) | -80.5% (active) | -79.4% (active) |
| CCCCNC(=O)NS(=O)(=O)c1ccc(N2N=C(c3ccc(C)cc3C)CC2c2ccc(N(C)C)cc2)cc1 (stereo not given) | 69.5% | 82.9% | 87.4% | 88.6% | 39.2% | 71.5% | 50% | 40.6% | 53.1% | 75.6% |
| c1ccc([P+](CCCc2n(Cc3ccc4ccccc4c3)c3ccccc3[n+]2Cc2ccc3ccccc3c2)(c2ccccc2)c2ccccc2)cc1 | 44% | 83.5% | 63.8% | 61.6% | 34.8% | 46.3% | 60.2% | 80.2% | 70.8% | 44.7% |
| COc1cc(NC(=O)c2cc(O)c(CC=C(C)C)c(O)c2)cc2c1O[C@]1(C)CC[C@@H](O)C(C)(C)[C@H]1C2 | 39% | 79.4% | 67.9% | 31.4% | 27.2% | -0.592% (active) | 8.19% (active) | 40.3% | 1.24% (active) | -28.8% (active) |
| O[C@H]1CO[C@H]2[C@@H]1OC[C@@H]2Oc1ccc(Nc2nc(Nc3ccc(F)c(Cl)c3)ncc2F)cc1Cl | 101% | 96.9% | 101% | 118% | 106% | 101% | 98.4% | 102% | 97.7% | 116% |
| COc1ccc(OC)c(Nc2nc3nonc3nc2Nc2cccc(Br)c2)c1 | 6.27% (active) | 13.4% | 5.13% (active) | 8.04% (active) | 0.718% (active) | -25.5% (active) | -13% (active) | 9.15% (active) | 22.1% | -79.3% (active) |
| COc1cc(C(=O)Nc2cc(O)c(CC=C(C)C)c(O)c2)cc2c1O[C@]1(C)CC[C@@H](O)C(C)(C)[C@H]1C2 | 38.7% | 47.6% | 66.4% | 6.01% (active) | 15.6% | -5.08% (active) | 10% | 18.5% | -11.7% (active) | -11.8% (active) |
| CCCCS(=O)(=O)Oc1ccc(-c2nc(C)c(C(=O)OCC)s2)cc1C=O | 84% | 87.1% | 86.7% | 68.4% | 58.7% | 69.5% | 58.3% | 101% | 74.4% | 106% |
| Clc1ccc(/C=N\N=c2\scc(-c3ccc(Cl)cc3)n2/N=C/c2ccc(Cl)cc2)cc1 | 94.4% | 111% | 95.7% | 107% | 97.9% | 106% | 68.7% | 75.7% | 98.1% | 113% |
| O=[N+]([O-])c1cccc(/C=C/c2ccccn2)c1 | 76.1% | 74.9% | 134% | 73.2% | 91% | 34.7% | 72.1% | 73.5% | 53.3% | 105% |
| O=C1c2cccc3c(-c4ccc(-c5nc6c7ccccc7c7ccccc7c6[nH]5)cc4)ccc(c23)C(=O)N1CCN1CCNCC1 | 83.3% | 94.9% | 75.3% | 62.1% | 41.2% | 86.2% | 91.8% | 70.7% | 52.4% | 61.9% |
| COc1ccc(OC)c(/C=C2\COc3ccc(O)c(O)c3C2=O)c1 | 48.9% | 85.2% | 54.3% | 30.2% | 4.53% (active) | 56.7% | -33.4% (active) | 48.1% | 22.4% | 95.3% |
| CCN(CC)CCOc1ccc(/C(=C(\C)c2ccc(F)c(OC)c2)c2ccc(Cl)cc2)cc1 | 25.6% | 75.7% | 65.7% | -4.66% (active) | -54.2% (active) | 20.4% | 26.9% | 30.7% | -64.9% (active) | -58.6% (active) |
| O=C(O)c1ccccc1C(=O)Nc1ccc(Cl)cc1 | 99.3% | 118% | 101% | 107% | 106% | 97.8% | 91% | 85% | 94% | 107% |
